Our source for the Potency and outcome values is PubChem BioAssay (Tox21).

Assay [1] can be described thus: qHTS assay to identify small molecule antagonists of the thyroid receptor (TR) signaling pathway - cell viability counter screen (AID 743064). Further: nearly all actives have a fitted effect of over 50% in size. Further: potency means the concentration at half of the fitted maximal effect. In outline: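 GH3.TRE-Luc cells, 4 h pre-plating; cpd + T3 1 nM final; 37 °C 23.5 h; CellTiter-Fluor 30 min; fluorescence read.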
In general terms: In qHTS, concentration-response curves come from the screen itself.

A short description of assay [2]: qHTS assay to identify small molecule antagonists of the thyroid receptor (TR) signaling pathway (AID 743065). Further: nearly all actives have a fitted effect of over 55% in size. Further: potency means the concentration at half of the fitted maximal effect. In outline: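 GH3.TRE-Luc rat pituitary cells carrying two TR response elements driving luciferase were plated for 4 h, given compound plus 1 nM T3 (final), and incubated 23.5 h at 37 C. ONE-Glo luminescence measured reporter inhibition; CellTiter-Fluor fluorescence tracked cytotoxicity.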

For assay [3], the system named is thyroid hormone receptor (rat, GH3 cells). The experiment in a line: qHTS assay to identify small molecule agonists of the thyroid receptor (TR) signaling pathway (AID 743066; calls by dose curve).
Assay [4] is described as follows: qHTS assay to identify small molecule antagonists of the estrogen receptor alpha (ER-alpha) signaling pathway - cell viability counter screen (AID 743074; calls by dose curve; further: nearly all actives have a fitted effect of over 45% in size).
Assay [5] in a line: qHTS assay to identify small molecule antagonists of the estrogen receptor alpha (ER-alpha) signaling pathway using the BG1 cell line - cell viability counter screen (AID 743081).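 Further: compound given together with 17beta-estradiol as the ER stimulus; series mostly up to about 70 µM; nearly all actives have a fitted effect of over 45% in size.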
The target of assay [6] is Aromatase (Homo sapiens) (UniProt P11511). The experiment in a line: qHTS assay to identify aromatase inhibitors (AID 743083). Further: nearly all actives have a fitted effect of over 55% in size. Further: potency means the concentration at half of the fitted maximal effect.
Sequence of Aromatase (Homo sapiens) (P11511 whole entry, looked up): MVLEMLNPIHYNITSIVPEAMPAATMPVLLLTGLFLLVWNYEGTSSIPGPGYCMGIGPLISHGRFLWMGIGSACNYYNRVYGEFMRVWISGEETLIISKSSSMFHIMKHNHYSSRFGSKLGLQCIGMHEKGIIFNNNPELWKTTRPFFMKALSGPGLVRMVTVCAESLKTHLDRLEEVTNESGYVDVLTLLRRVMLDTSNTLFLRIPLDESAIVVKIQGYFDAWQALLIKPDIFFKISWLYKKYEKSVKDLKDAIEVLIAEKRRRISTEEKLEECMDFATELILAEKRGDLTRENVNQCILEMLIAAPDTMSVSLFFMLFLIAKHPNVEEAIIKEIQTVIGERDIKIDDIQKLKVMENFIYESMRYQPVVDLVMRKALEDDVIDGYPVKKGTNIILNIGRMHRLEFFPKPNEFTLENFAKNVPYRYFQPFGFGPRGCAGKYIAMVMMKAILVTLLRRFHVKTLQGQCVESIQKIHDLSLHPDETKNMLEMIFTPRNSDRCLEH
Assay [7] concerns the target Estrogen receptor (Homo sapiens) (UniProt P03372). Description: qHTS assay to identify small molecule antagonists of the estrogen receptor alpha (ER-alpha) signaling pathway (AID 743069; active means well fitted curve in the direction sought with a large enough effect in the signal ratio in the repeat runs, not every such curve was filed as active; inconclusive means weak or mixed curves, or effect the other way; inactive means no such curve, though single readings can be large or run the other way; the % refers to the signal ratio). In outline:
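HEK293 cells stably carrying an ER-alpha-UAS-bla beta-lactamase reporter were pre-cultured overnight in 2% charcoal-stripped FBS medium. Test compounds in DMSO were added together with 17beta-estradiol for 18 hr at 37C. Read-out was fluorescence after 2 hr with LiveBLAzer B/G FRET substrate at room temperature.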

Assay [8] shares this target. The experiment in a line: qHTS assay to identify small molecule agonists of the estrogen receptor alpha (ER-alpha) signaling pathway (AID 743075; calls by dose curve; further: potency means the concentration at half of the fitted maximal effect).
For assay [9] the target is unchanged. Description: qHTS assay to identify small molecule agonists of the estrogen receptor alpha (ER-alpha) signaling pathway using the BG1 cell line (AID 743079). Further: nearly all actives have a fitted effect of over 20% in size. Further: potency means the concentration at half of the fitted maximal effect.
The nature of assay [10]: qHTS assay to identify small molecule antagonists of the estrogen receptor alpha (ER-alpha) signaling pathway using the BG1 cell line (AID 743080; calls by dose curve;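 further: BG1 cells stimulated with 17beta-estradiol alongside compound; series mostly up to about 70 µM; nearly all actives have a fitted effect of over 25% in size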). The gist of the method:
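Luciferase inhibition measured with ONE-Glo after 30 min at RT in BG1Luc4E2 cells given test compounds and 17beta-estradiol for 21.5 h at 37 C; CellTiter-Fluor viability read in the same wells beforehand.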

Values joined by “and” are separate entries in the source; they are usually repeats but may differ in a detail not shown here. Equal entries are not always repeated. A structure can be active in one record and inactive in another. Active and inactive are the calls of the source. Unless noted, the call rests on the fitted dose curve; in most records, active means well fitted curve in the direction sought with a large enough effect in the repeat runs; inconclusive means weak or mixed curves; inactive means no such curve, though single readings can be large; an effect the other way counts as inactive or inconclusive.

Sequence of Estrogen receptor (Homo sapiens) (P03372 whole entry, looked up): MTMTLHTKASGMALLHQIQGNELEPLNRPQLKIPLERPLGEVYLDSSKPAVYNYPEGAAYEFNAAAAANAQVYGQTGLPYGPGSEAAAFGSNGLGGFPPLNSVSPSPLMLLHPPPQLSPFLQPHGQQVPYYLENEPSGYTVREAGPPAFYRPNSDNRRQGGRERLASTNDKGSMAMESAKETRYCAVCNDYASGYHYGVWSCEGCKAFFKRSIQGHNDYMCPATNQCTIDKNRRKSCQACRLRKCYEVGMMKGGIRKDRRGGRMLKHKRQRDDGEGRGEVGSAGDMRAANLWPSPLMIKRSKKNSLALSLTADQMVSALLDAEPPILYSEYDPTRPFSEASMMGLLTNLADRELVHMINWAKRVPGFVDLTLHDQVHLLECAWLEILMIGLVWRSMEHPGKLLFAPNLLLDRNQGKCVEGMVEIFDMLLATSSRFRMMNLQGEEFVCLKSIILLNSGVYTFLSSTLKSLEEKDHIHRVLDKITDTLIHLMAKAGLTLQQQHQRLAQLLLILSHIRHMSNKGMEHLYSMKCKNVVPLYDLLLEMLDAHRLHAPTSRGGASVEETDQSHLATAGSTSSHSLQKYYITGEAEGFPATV

As for `Oc1ccccc1Cl`, the Potency entry in [1], in assay [2], in [4] and in assay [6] was “inactive” each time. In addition, the compound was called inactive in assay [3] and in assay [5].
As to `CC(C)C#N`, the Potency entry in assay [1], in [2], in assay [4] and in assay [6] was “inactive” in each case. Moreover, the result in assay [3] and in assay [5] was inactive.
In the case of `COc1ccc2c3c1O[C@H]1[C@@H](O)C=C[C@H]4[C@@H](C2)N(C)CC[C@@]341`, the Potency entry in assay [1], in assay [7], in [4], in assay [8], in assay [9] and in [10] was “inactive” in each case. Moreover, the Potency result in [6] is “inactive”. For the same compound, the result in assay [3] and in [5] was inactive.
As to `Clc1cccc(Cl)c1Cl`, the Potency result in assay [1], in assay [2], in assay [4] and in assay [6] was “inactive” each time. The call in [3] and in [5] was inactive.
Take `Nc1ccc(Cc2ccc(N)cc2)cc1`: the Potency entry in assay [1], in [2], in assay [4] and in [6] was “inactive” in each case. Also, the result in [3] and in assay [5] was inactive.
Turning to `O=c1ccc(=O)[nH][nH]1`, the Potency result in assay [1], in [2], in assay [4] and in assay [6] was “inactive” in each case. The outcome in [3] and in assay [5] was inactive.
In the case of `O=[N+]([O-])c1ccccc1`, the Potency result in [1], in assay [7], in assay [4], in assay [8], in [9] and in [10] was “inactive” throughout. Further, the Potency entry in assay [6] was “inactive”. Moreover, the call in [3] and in assay [5] was inactive.
For the compound `CC(NC(C)(C)C)C(=O)c1cccc(Cl)c1` (stereo unspecified), the Potency result in assay [1], in assay [2], in [4] and in assay [6] was “inactive” in each case. Moreover, the outcome in assay [3] and in assay [5] was inactive.
On to `CCCCN(CCCC)SN(C)C(=O)Oc1cccc2c1OC(C)(C)C2`, for which the Potency entry in [1] is “inactive and 24.3 µM (active)”; in assay [2], 21.7 µM (active); in assay [9], “inactive and 54.5 µM (active)”. Besides, the Potency result in [4], in [8], in assay [10] and in assay [6] was “inactive” in each case. In addition, in assay [5], the compound was called inactive.
For the compound `COC(=O)NS(=O)(=O)c1ccc(N)cc1`, the Potency result in assay [1], in [7], in assay [4], in assay [8], in assay [9] and in [10] was “inactive” throughout. For the same compound, the Potency result in assay [6] was “inactive”. Moreover, the compound was classed as inactive in assay [3] and in [5].
In the case of `CC(C)(C)C(O)(CCc1ccc(Cl)cc1)Cn1cncn1` (stereo unspecified), the Potency was 68.6 µM (active) in [1]; 61.9 µM (active) and 61.1 µM (active) in assay [2]; 27.6 µM (active) and 48.6 µM (active) in assay [6]. Moreover, the outcome in assay [3] and in assay [5] was inactive. Further, the Potency result in [4] is “inactive”.
Take `O=c1[nH]c(=O)[nH]c(=O)[nH]1`: the Potency result in assay [1], in assay [2], in assay [4] and in assay [6] was “inactive” in each case. Besides, the compound was called inactive in [3] and in [5].
As for `O=[N+]([O-])c1ccc([As](=O)(O)O)cc1`, the Potency result in assay [1], in assay [7], in assay [4], in assay [8], in [9] and in assay [10] was “inactive” each time. In [6], the Potency entry was “inactive”. Besides, the compound was called inactive in assay [3] and in assay [5].
In the case of `CC(Oc1ccc(Cl)cc1Cl)C(=O)O` (stereo unspecified), the Potency result in [1], in assay [7], in [4], in assay [8], in [9] and in [10] was “inactive” in each case. Besides, the Potency entry in assay [6] was “inactive”. The compound was classed as inactive in [3] and in [5].
In the case of `O=C(NC(=O)c1c(F)cccc1F)Nc1cc(Cl)c(OC(F)(F)C(F)C(F)(F)F)cc1Cl` (stereo unspecified), the Potency result in assay [1], in [7], in [4], in [8], in assay [9] and in assay [10] was “inactive” in each case. Moreover, the Potency entry in [6] was “inactive”. For the same compound, the compound was classed as inactive in assay [3] and in assay [5].
Regarding `c1ccc2c(c1)Oc1ccccc1O2`, the Potency result in assay [1], in assay [2], in assay [4] and in assay [6] was “inactive” throughout. Moreover, the result in [3] and in [5] was inactive.
Regarding `CC(C)OC(=O)Nc1ccccc1`, the Potency entry in [1], in assay [7], in assay [4], in [8], in [10] and in [6] was “inactive” in each case. For the same compound, the outcome in [3] and in assay [5] was inactive. Further, in assay [9], the Potency is 30.7 µM (active) and 54.5 µM (active).
In the case of `Cc1cc(Cl)ccc1O`, the Potency result in assay [1], in assay [2], in assay [4] and in assay [6] was “inactive” each time. In addition, the call in assay [3] and in assay [5] was inactive.
As for `O=c1[nH]c2ccccc2c(=O)o1`, the Potency entry in assay [1], in assay [7], in [4], in assay [8], in assay [9] and in assay [10] was “inactive” each time. Moreover, the Potency entry in assay [6] is “inactive”. Further, the call in assay [3] and in [5] was inactive.
As for `CC(C)(Cl)Cl`, the Potency entry in [1], in [2], in assay [4] and in assay [6] was “inactive” in each case. Moreover, the compound was classed as inactive in [3] and in assay [5].
As for `Cc1ccc([N+](=O)[O-])cc1C`, the Potency result in assay [1], in assay [7], in assay [4], in assay [8], in assay [9] and in [10] was “inactive” in each case. For the same compound, the Potency entry in assay [6] was “inactive”. Besides, the result in [3] and in assay [5] was inactive.
On to `COCCl`, for which the Potency result in [1], in [2], in assay [4] and in assay [6] was “inactive” in each case. In addition, the compound was classed as inactive in [3] and in assay [5].
With `CC(C)=C[C@@H]1[C@@H](C(=O)OCc2coc(Cc3ccccc3)c2)C1(C)C`, the Potency result in assay [1], in assay [7], in assay [4], in assay [8], in assay [9] and in assay [10] was “inactive” in each case. The Potency result in assay [6] was “inactive”. Moreover, the compound was called inactive in [3] and in assay [5].
Turning to `CCCCCCCCCCCC#N`, the Potency entry in [1], in assay [2], in assay [4] and in [6] was “inactive” in each case. The compound was classed as inactive in assay [3] and in [5].
`CCCN(CCC)N=O`: the Potency result in assay [1], in assay [7], in assay [4], in [8], in assay [9] and in [10] was “inactive” in each case. For the same compound, the Potency result in [6] was “inactive”. Moreover, the outcome in assay [3] and in assay [5] was inactive.
Regarding `CCN(CC)CCO`, the Potency result in assay [1], in assay [4] and in assay [6] was “inactive” throughout. Besides, the compound was classed as inactive in [3] and in assay [5].
As for `CN1C(=O)CN=C(c2ccccc2)c2cc(Cl)ccc21`, the Potency result in assay [1] and in assay [4] was “inactive” each time. The compound was called inactive in assay [3] and in assay [5].
Turning to `CN(C)N=O`, the Potency result in assay [1], in assay [4] and in assay [6] was “inactive” throughout. In addition, the outcome in assay [3] and in [5] was inactive.
With `CCOP(=S)(OCC)Oc1cnc2ccccc2n1`, the Potency entry in assay [1], in assay [7], in assay [4], in assay [10] and in assay [6] was “inactive” throughout. Besides, the call in assay [3] and in assay [5] was inactive. Moreover, the Potency entry in assay [8] was “inactive and 17.4 µM [inconclusive] (active)”; in assay [9] it was “inactive and 15.4 µM (active)”.
Take `Clc1ccccc1Cl`: the Potency result in assay [1], in assay [4] and in assay [6] was “inactive” each time. Besides, the compound was classed as inactive in assay [3] and in assay [5].
For `C=CC(N)=O`, the Potency result in [1], in [7], in assay [4], in assay [8], in assay [9] and in assay [10] was “inactive” in each case. In [6], the Potency result was “inactive”. Also, the compound was called inactive in [5].
